# Shiga toxin inh: blocks Shiga toxin action in Vero cells; Vero cells, Shiga toxin protein synthesis inhibition reporter; inhibition, % at 38.7 µM; 9.2% of 290,000 active; in the data active = inhibition mostly above about 28%, no sharp cut-off; inactive = mostly below about 43%; also: 0% is about no effect
# CHX counter: counter-screen for Shiga toxin inhibitors: cycloheximide protein synthesis inhibition; 12% of 300,000 active; AID 2314; cell reporter, cycloheximide protein synthesis inhibition counterscreen; max response, %; in the data active = max response mostly above about 13%, no sharp cut-off; inactive = mostly below about 14%; also: read at 38.3 µM for the half of the compounds with a filed dose; 0% is about no effect
# HCMV antiviral: human cytomegalovirus inhibition | HFF cells, HCMV-luciferase reporter, 72 h; stronger effect = lower value | activity change, negative = inhibition, % at 57.5 µM | 4.5% of 410,000 active; in the data active = activity change below about -60%; inconclusive = no clear call, values can overlap the other calls; inactive = above about -39%; also: % is scaled to controls: 0 for no effect and ±100 for the full control effect
#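 Screen run at 2 compound doses on HFFs infected with reporter HCMV, MOI 1 PFU/cell. Luciferase activity from cell lysates at 72 h post infection gave inhibition relative to buffer-only and Salinomycin wells.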
# Pf growth 48h: inhibits P. falciparum growth in the first generation, 48 h; 5.9% of 310,000 active; Potency, µM (top dose mostly 28.7 µM), inactives show at the top dose activity change, negative = inhibition, most hits filed as inhibitors; P. falciparum luciferase growth in erythrocytes, 48 h; also: potency is read from the fitted curve at half-maximal effect; % is scaled to controls: 0 for no effect and ±100 for the full control effect
#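 First compound was added to culture medium, then infected red cells at 0.1% parasitemia and 2% hematocrit (final). After incubation at 37 C under 5% CO2, luciferase detection reagent was dispensed and light output recorded.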
# Pf growth 96h: P. falciparum growth inhibition at 96 hours. P. falciparum luciferase reporter growth, 96 h. Potency, µM (highest dose often 28.7 µM), inactives show top-dose activity change, negative = inhibition, most hits filed as inhibitors. 6.9% of 320,000 active. AID 504834; also: potency is read from the fitted curve at half-maximal effect; % is scaled to controls: 0 for no effect and ±100 for the full control effect
#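 Compounds incubated with erythrocytes infected by luciferase-expressing P. falciparum (2% hematocrit, 0.05% parasitemia final) for 96 hours, 37 C in 5% CO2. Growth inhibition scored as decreased luciferase luminescence.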
# The depositor's hits bear a star; i = inactive; ? = inconclusive; · = no result given; + = active, no number. Hits are enriched below; roughly 20% of the tested compounds scored in any of these assays. Unless noted, calls follow the shape of the dose curve; as a rule, active = well fitted inhibition curve with a large enough effect; inconclusive = small, poorly fitted or top-dose-only effect, or another doubt; inactive = no such curve, though single readings can be large or run the other way.
SMILES,Shiga toxin inh,CHX counter,HCMV antiviral,Pf growth 48h,Pf growth 96h
COC(=O)C1=C(C)NC(C)=C(C(=O)OC)C(N2C(=O)CCC2=O)C1 (centres undefined),·,·,-85*,·,·
CC(C)CCn1nnnc1CN1CCN(c2ccccc2)CC1,-8,9,-15,5%,22%
O=C(c1ccc(CS(=O)(=O)c2c(Cl)cccc2Cl)o1)N1CCN(c2ccccc2)CC1,·,·,-33,·,·
O=C(NCc1cccc(Br)c1)c1cccn1-c1nnc(N2CCCCC2)s1,·,·,-2,·,·
Cc1ccc(S(=O)(=O)Cc2ccc(C(=O)NCCc3ccc(Cl)cc3)o2)cc1,·,·,-35,·,·
CCCN(C(=O)C1=COCCO1)c1c(N)n(Cc2ccccc2)c(=O)[nH]c1=O,·,·,-13,10%,-3%
Cc1ccc2nc(-c3cccc(S(=O)(=O)N(C)C)c3)cn2c1,+,54*,77,-3%,35%
Cc1ccc(OCC(=O)N/N=C/c2cccn2C)cc1,8,3,-25,20%,80%
Cc1ccc(SCC(=O)NCCc2ccc(F)cc2)cc1,15,-2,27,14%,3%
COCCNC(C(=O)Nc1ccc([N+](=O)[O-])cc1Br)c1ccccc1 (centres undefined),-3,1,-82*,-20%,-27%
Cc1cc(NC(=O)CSCC(=O)Nc2ccc(C)c(C)c2)no1,·,·,+,-10%,-34%
Cc1ccc(C)c(CN2C(=O)c3ccccc3Sc3ccc(C(=O)NCc4ccco4)cc32)c1,·,·,-69*,·,·
COc1cc(NC(=O)CN2C(=O)COc3ccc(S(=O)(=O)N4CCCC4)cc32)cc(OC)c1,-3,1,-25,?,0.41µM*
COCC(C)n1c(SCC(=O)c2cc(C)n(C)c2C)nc2ccccc2c1=O (centres undefined),-10,-4,-7,13µM*,?
Cc1ccc(S(=O)(=O)N2c3ccccc3NC(=O)C2CC(=O)Nc2ccccc2)cc1 (centres undefined),10,-1,-24,?,12µM*
CCCCN(CC)CCNC(=O)CCC(=O)Nc1ccc2nc(N3CCN(C)CC3)cc(C)c2c1,29,-2,0,?,-13%
CCOc1ccc(CCNC(=O)c2ccc3ccccc3n2)cc1OCC,53*,44*,92,?,?
O=C(COc1ccccc1)Nc1ccc(Cl)cn1,62*,62*,-11,?,32%
CCOC(=O)c1c(C)[nH]c(C)c1C(=O)COC(=O)c1cccc(S(=O)(=O)N(CC)CC)c1,-14,-2,-26,15µM*,9.3µM*
c1ccc(-c2cc(-c3ccccc3)on2)cc1,67*,35*,48,i,244%
CSc1ccccc1-n1nnnc1SCC(=O)Nc1cc(C)ccc1C,-9,-4,-14,?,·
O=C(Nc1ccc(OCc2ccccc2)cc1)c1ccccc1,26,14*,9,20%,0%
CC(=O)NC(Cc1ccc(F)cc1)C(=O)NC1CCN(c2ncccc2[N+](=O)[O-])CC1 (centres undefined),13,-2,30,13%,15%
CCOC(=O)C1=C[C@@H](C(C)(C)C)N(S(=O)(=O)c2ccc(C)cc2)[C@H]1c1ccc(OC)cc1,·,·,-64*,·,·
Cc1cccc(-c2nnc3n2N=C(c2ccccc2Br)CS3)c1,13,9,-83*,?,-19%
SMILES,Shiga toxin inh,CHX counter,HCMV antiviral,Pf growth 48h,Pf growth 96h
COc1cc(C(=O)OCC(=O)c2cc(C)n(C)c2C)cc(OC)c1OC,14,1,96,·,-23%
CCC(=O)N1CCc2cc(S(=O)(=O)NCCC(=O)Nc3ccc(C)cc3)ccc21,·,·,-3,·,·
Cc1cc(C)c(S(=O)(=O)Nc2ccc(C(=O)O)cc2)cc1S(=O)(=O)Nc1ccc(C(=O)O)cc1,·,·,29,·,·
CCC(C)(C)NC(=O)c1ccccc1Oc1ccccc1,9,6,-76*,?,-18%
O=C(CSc1nnc(-c2cnccn2)n1Cc1ccco1)c1ccc2ccccc2c1,-37,-5,-15,13%,10µM*
COC(=O)c1ccc(OCC(O)CN2CCN(C(=O)c3ccco3)CC2)c(OC)c1 (centres undefined),6,-6,28,-4%,13%
Cc1oc2ncn(C)c(=O)c2c1C(=O)N(C)c1ccccc1F,·,·,0,·,·
COCC(C)n1c(C)cc(C(=O)CSc2ccc(NC(C)=O)cc2)c1C (centres undefined),52*,26*,-20,33%,·
O=C1[C@H](Cc2ccccc2)NCC=CC[C@@H](c2ccc(Cl)cc2)N1Cc1ccccc1,·,·,-24,·,·
Nc1nc(CN2CCN(Cc3ccccc3)CC2)nc(Nc2ccccc2)n1,-3,5,-22,?,13µM*
C/C(=N\NC(=O)c1n[nH]c2c1CCC2)c1cccs1,-11,-2,-91*,?,81%
Cc1ccc(N(CC(=O)Nc2ccc3c(c2)OCCO3)S(=O)(=O)c2c(C)n[nH]c2C)cc1,37,-3,-8,?,?
COc1ccc(/C=C/C(=O)Nc2cc(-c3nc4ccccc4o3)ccc2OC)cc1,·,·,-24,·,·
Cc1ccccc1-n1ncc2c1CC(C)(C)CC2NC(=O)c1cn[nH]c1C (centres undefined),-5,-2,15,-5%,?
COCC1CCN(Cc2cn[nH]c2-c2ccc(OC)c(F)c2)C1 (centres undefined),-6,7,12,-12%,14%
N#CC1=C(N)C(C#N)(C#N)[C@H](c2ccncc2)[C@H]2CN(C(=O)OCc3ccccc3)CC=C12,2,-1,-17,10µM*,?
CC1(C(=O)Nc2ccc3c(c2)OCO3)CCN1C(=O)CCc1ccc(Cl)cc1Cl (centres undefined),·,·,-13,·,·
CSc1ccc(-c2nnn(Cc3ccc(Br)cc3)n2)cc1,45,36*,-34,·,17%
COc1ccccc1NNC(=O)c1cc(C(C)(C)C)nn1Cc1ccccc1,61*,30*,22,?,?
C=CCn1c(O)c(C(CC)=Nc2ccc(N(C)C)cc2)c(=O)[nH]c1=O,5,5,16,0.66µM*,1.7µM*
COc1cc(OC)cc(-c2c(-c3cccs3)c3cc(-c4ccc5cc[nH]c5c4)ccc3n2C)c1,·,·,-29,10µM*,?
CCc1ccc(-c2nc(CN3CCC(C(=O)N4CCN(c5ccccc5)CC4)CC3)c(C)o2)cc1,-8,0,?,12%,1.9µM*
CC(=O)c1ccc(S(=O)(=O)N2CCN(C(=O)c3ccc(-n4nc(C)c(Cl)c4C)cc3)CC2)cc1,·,·,-90*,?,13µM*
CC(C)Oc1ccc(CNC(=O)c2ccc(Cn3c(=O)c4cccn4c4cccnc43)cc2)cc1,·,·,-17,·,·
O=S1(=O)CC(N2CCN(c3ccccn3)CC2)CN1Cc1ccccc1 (centres undefined),·,·,4,·,·
CCOCc1nnc(NC(=O)C2CCN(C(=O)C3CC(=O)N(c4ccc(C)cc4)C3)CC2)s1 (centres undefined),-7,-7,-27,-24%,31%
CC1(C)CC(=O)c2c(oc3c(Cl)cc(NS(=O)(=O)c4ccc(Cl)cc4)cc23)C1,·,·,8,·,·
CC1CCC(NC(=O)CNC(=O)c2cccs2)CC1 (centres undefined),116*,45*,88,137%,187%

# From PubChem
